IDH1 R132H inh: inhibitors of human mutant IDH1 R132H | actives 0.093% (n = 390,000) | Potency, µM (highest dose often 76.6 µM), for the others: at the highest dose activity change, negative = inhibition, hits mostly inhibitors | AID 602179 | IDH1-R132H enzyme, NADPH consumption, diaphorase/resazurin fluorescence; note: % is set by controls: 0 for no effect and ±100 for the full control effect; nearly all actives have a fitted effect of over 65% in size
Target sequence (O75874 whole entry R132H, stated change not applied): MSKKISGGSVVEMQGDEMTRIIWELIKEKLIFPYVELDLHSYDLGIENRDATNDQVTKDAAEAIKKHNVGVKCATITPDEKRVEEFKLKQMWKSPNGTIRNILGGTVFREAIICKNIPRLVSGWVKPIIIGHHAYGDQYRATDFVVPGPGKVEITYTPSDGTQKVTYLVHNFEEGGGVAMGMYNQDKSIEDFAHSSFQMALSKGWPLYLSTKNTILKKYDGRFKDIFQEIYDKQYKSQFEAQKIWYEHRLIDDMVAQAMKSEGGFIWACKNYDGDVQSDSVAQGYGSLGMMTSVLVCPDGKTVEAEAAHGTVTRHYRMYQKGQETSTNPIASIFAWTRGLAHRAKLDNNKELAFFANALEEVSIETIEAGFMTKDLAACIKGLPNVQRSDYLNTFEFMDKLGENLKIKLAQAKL
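IDH1-R132H (0.5 ug/mL) preincubated 30 min with compound, then NADPH (0.016 mM) and alpha-KG (2 mM) added; 80 min at RT, pH 7.5. Remaining NADPH coupled via diaphorase/resazurin to fluorescence (540/590 nm); concentration-response curves normalized to no-enzyme control.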
Nrf2 block: inhibitors of Nrf2 signaling. Potency, µM (series often up to 46 µM), for inactives: at the top dose activity change, negative = inhibition, usual class: inhibitors. A549 ARE-Fluc reporter, luciferase luminescence, 18-24 h. actives 2.1% (n = 360,000); note: % is set by controls: 0 for no effect and ±100 for the full control effect; nearly all actives have a fitted effect of over 60% in size
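Two sequential reads on A549 ARE_Fluc cells exposed to compound for 18-24 h: a CellTiter-Fluor fluorescence read for viability, then a luciferase luminescence read for Nrf2/ARE activity.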
Mito fusion act: mitochondrial division inhibition or fusion activation; S. cerevisiae fusion-defective mutant growth rescue, CellTiterGlo 48 h; Potency, µM (titrated, usually from 46.1 µM), without a hit: top-dose growth rescue (activation), hits mostly activators; actives 0.23% (n = 320,000); note: % of control where 0% means no effect; nearly all actives have a fitted effect of over 45% in size
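Temperature-sensitive fusion-defective S. cerevisiae (e.g. fzo1-1, mgm1-5) were grown with compound in YPEG medium (3% ethanol, 3% glycerol) for 48 hours at 37C. Growth rescue was measured as viability by CellTiterGlo luminescence after 10 minutes at ambient.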
A549 tox: counter-screen for Nrf2 inhibitors: cytotoxicity in A549 cells. A549 ARE-Fluc cells, CellTiter-Fluor viability, 18-24 h. Potency, µM (series often up to 46 µM), inactives show at the top dose activity change, negative = cytotoxicity, actives largely listed as inhibitors. actives 0.16% (n = 390,000). AID 504648; note: % is set by controls: 0 for no effect and ±100 for the full control effect
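A549 ARE_Fluc cells in 5% FBS OPTI-MEM were exposed to compounds in concentration-response for 18-24 h at 37 deg C. Viability was read by CellTiter-Fluor fluorescence (Ex 405/Em 525) after 30 min, before the luciferase read.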
rTrxR1 inhibitor: inhibitors of rat thioredoxin reductase 1. O89049. recombinant rTrxR1, NADPH fluorescence consumption, selenite substrate. Potency, µM (doses to about 114 µM), for inactives: at the top dose activity change, negative = inhibition, usual class: inhibitors. actives 1% (n = 390,000); note: % is set by controls: 0 for no effect and ±100 for the full control effect; nearly all actives have a fitted effect of over 65% in size
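Rat TrxR1 (90 nM in the dispensed reagent) was pre-reduced with 400 uM NADPH for 5 min at room temperature, then incubated with compound for 15 min. After 400 uM selenite was added, NADPH fluorescence (Ex 340/Em 450 nm) was followed for 8 min.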
TrxR1 substrate: substrates of rat thioredoxin reductase 1; purified TrxR1 substrate turnover, NADPH consumption readout; Potency, µM (highest dose often 114 µM), for inactives: at the highest dose activity change, negative = substrate turnover; actives 0.01% (n = 390,000); AID 588456; note: % is set by controls: 0 for no effect and ±100 for the full control effect; nearly all actives have a fitted effect of over 50% in size
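Rat TrxR1, dispensed at 90 nM, was prereduced with 400 uM NADPH (final) for 5 min at ~22 deg C, then incubated with compound 15 min before 400 uM selenite. A first-read NADPH fluorescence drop versus no-compound background flagged substrates.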
* marks the source's active call; other numbers are inactive results; ? = inconclusive; / = not tested or not shown; [ ] = remark or other dose. Sampled rows, rich in hits. Any-hit rate of the full collection: about 3.1%. Calls come from the whole dose curve; as a rule, active = well fitted curve in the direction sought with a large enough effect; inconclusive = small, poorly fitted or top-dose-only effect, or another doubt; inactive = no such curve, though single readings can be large; an effect the other way counts as inactive or inconclusive. Potency is the fitted concentration of half-maximal effect.

SMILES	IDH1 R132H inh	Nrf2 block	Mito fusion act	A549 tox	rTrxR1 inhibitor	TrxR1 substrate
Cc1cc(-n2c(C)nc3ccccc3c2=O)ccc1NC(=O)c1cccc([N+](=O)[O-])c1	5%	/	/	13%	11%[57.1 µM]	-2%[57.1 µM]
O=C(COC(=O)/C=C/c1cccs1)Nc1nc(-c2cccc(Br)c2)cs1	-7%	14%	2%	1%	9%	2%
CC1CCC/C(=C\Nc2ccc(O)cc2)C1=O (centres undefined)	8%	12%	-4%	9%	20µM*	-14%
CN(C)c1ccc(C2Nc3cccc4cccc(c34)N2)cc1	4%	5%	1%	-5%	-9%	-6%
CCCC/C=C1/CCC(CN(C)C)C1=O (centres undefined)	1%	5%	/	-10%	0.63µM*	4%[11.4 µM]
Cc1cccc(Nc2nc(N)c([N+](=O)[O-])c(N3CCC(C)CC3)n2)c1	-24%	18µM*	-8%	?	-6%[57.1 µM]	-4%[57.1 µM]
CCN(CC)S(=O)(=O)c1cccc(C(=O)Nc2nc3cc4c(cc3s2)OCCO4)c1	-7%	15µM*	3%	?	-35%	25%
Cc1ccc([N+](=O)[O-])c(C(=O)N/N=C/c2cccs2)c1	15%	9.2µM*	0%	-3%	11%	-8%
Cc1ccc(NCc2cccn2-c2nnc(N3CCC(C(=O)NCc4ccc(F)cc4)CC3)s2)cc1	/	?	/	?	-1%	0%
O=C(Nc1ccccc1)c1cccc(NC(=O)c2ccco2)c1	-3%	?	/	-7%	27%	8%
C=C(C)c1cccc(C(C)(C)NC(=O)Nc2cc(C)ccn2)c1	3%	15µM*	-3%	?	6%	1%
CC1CCN(c2ccc3c(c2)S(=O)(=O)c2cccc(C(=O)NC[C@@H]4CCCO4)c2C3=O)CC1	-5%	9%	/	-9%	-7%[57.1 µM]	-2%[57.1 µM]
CCOC(=O)c1c(C)oc2ncnc(N3CCN(c4ccccc4)CC3)c12	-1%	?	/	9%	18%	-2%
COC(=O)c1ccc(C2C(C#N)=C(N)Oc3cc(N)ccc32)cc1 (centres undefined)	8%	-1%	7%	3%	1%	-2%
CCN(CC)CCNC(=O)c1nn(C)c2c1CS(=O)(=O)c1ccccc1-2	41%	-5%	/	0%	20%	2%
COc1ccc2[nH]c(=O)c(CN(Cc3nnnn3Cc3ccco3)C3CCCCC3)cc2c1	0%	3%	8%	2%	18µM*	1%
O=C(Nc1ccc(N2CCN(C(=O)c3cccs3)CC2)cc1)c1cccc(F)c1	0%	?	-4%	7%	32%	3%
Cc1ccc(C)c(NC(=S)NNC(=O)c2csc3c2CCC(C)C3)c1 (centres undefined)	9%	21µM*	-15%	?	5%	6%
CCOC(=O)N1CCC(NC(=O)c2ccc3c(c2)N(C)C(=O)/C(=C/c2cccc(OC)c2)S3)CC1	-4%	16µM*	0%	8%	20%[57.1 µM]	2%[57.1 µM]
Cc1ccc(-c2nc(=Nc3c(C)cc(C)cc3C)sn2-c2ccccc2)cc1	/	23µM*	/	-30%	2%	9%[0.0914 µM]
CC(C)CC1Nc2ncnc(N3CCCCC3)c2N(Cc2ccc(Br)cc2)C1=O (centres undefined)	-8%	-27%	22µM*	-4%	29%[57.1 µM]	8%[57.1 µM]
COc1ccc(N(CC(=O)Nc2ccc(Cl)cc2)S(=O)(=O)c2c(C)n[nH]c2C)cc1	4%	1%	0%	3%	11%	0%
O=C(Nc1nnc(-c2ccco2)o1)c1ccc([N+](=O)[O-])s1	3%	21µM*	0%	?	?	-1%[57.1 µM]
CCOc1ccc(S(=O)(=O)NCC(c2cccs2)S(=O)(=O)c2ccc(C)cc2)cc1 (centres undefined)	5%	/	/	0%	0.89µM*	0%[57.1 µM]
COCCn1c(CNC(=O)c2ccccc2C)nc2cccnc21	-5%	/	/	9%	9%[57.1 µM]	-4%[57.1 µM]
SMILES	IDH1 R132H inh	Nrf2 block	Mito fusion act	A549 tox	rTrxR1 inhibitor	TrxR1 substrate
O=S(=O)(c1cc(C(F)(F)F)ccc1Cl)N1CCN(c2ncnc3ccccc23)CC1	0%	18µM*	14%	-13%	17%	6%
Cc1c(CCOC(=O)c2cc([N+](=O)[O-])cc([N+](=O)[O-])c2)sc[n+]1CC(=O)c1ccccc1	-6%	-3%	-5%	-8%	79µM*	1%
Cc1ccc2[nH]c3c(NCc4ccco4)ncnc3c2c1	11%	?	-7%	1%	-2%	64%
CCOc1ccc(C(C)=O)cc1N1C(=O)C2C3C=CC(C3)C2C1=O (centres undefined)	-1%	/	0%	1%	-5%	9%[57.1 µM]
Cc1ccc(NC(=O)CSc2ccccc2)cc1S(=O)(=O)N1CCOCC1	2%	-6%	7%	0%	9%	1%
CC1Sc2n(c3ccccc3[n+]2C)N=C1c1ccccc1 (centres undefined)	0%	12µM*	6%	-18%	-6%	-3%
CCc1ccc(C2C(C#N)=C(N)C(C#N)(C#N)C3=CCC(C(C)(C)C)CC32)cc1 (centres undefined)	37µM*	?	?	?	?	1%
COc1ccc(-c2ccc(=O)n(CC(=O)NCCc3ccccc3)n2)cc1	-3%	/	/	13%	0%[57.1 µM]	-8%[57.1 µM]
Cc1ccc(NC(=O)CSc2nccn2Cc2ccc3c(c2)OCO3)c(C)c1	30%	/	/	12%	14%[57.1 µM]	-2%[57.1 µM]
COc1ccc(S(=O)(=O)n2ccc(-c3ccc4c(c3)CCC(C)(C)O4)n2)cc1	-2%	13µM*	-4%	0%	16%[57.1 µM]	-1%[57.1 µM]
Cc1cccc(OCc2nnc(SCC(=O)N(c3ccccc3)C3CCS(=O)(=O)C3)o2)c1 (centres undefined)	0%	21µM*	-2%	-13%	-4%	-7%
O=S(=O)(O)c1cccc2c(N=Nc3ccc(O)c4ncccc34)cccc12	3%	-39%	0%	12µM*	-14%	-10%
O=[N+]([O-])c1nn(-c2ccccc2)n(O)c1=NCCc1ccccc1	6%	?	18µM*	?	-1%	-8%
Brc1cccc[n+]1CCCC[n+]1ccccc1Br	/	/	/	/	?	-13%
O=C1C=CC(=O)c2c(O)c(CO)c(CO)c(O)c21	9%	23µM*	/	16µM*	?	-2%
CC(C)c1ccc(NC(=O)C(c2ccccc2)N2CCC3(CC2)OCCO3)cc1 (centres undefined)	6%	15µM*	26%	-23%	2%	-3%
C=C(C)c1cccc(C(C)(C)NC(=O)Nc2ccc(OC)nc2)c1	-5%	?	2%	12µM*	5%	-4%
COCCNC(=O)CSc1nc(-c2cc(OC)c(OC)c(OC)c2)[nH]c1-c1ccc(Cl)cc1	17%	5%	/	-9%	6%	4%

Screening results (PubChem BioAssay)
